From PubChem
Sampled rows, rich in hits. Any-hit rate of the full collection: about 9%.
ALDH1A1 block = blocks purified human ALDH1A1 activity | P00352 | hit rate 7.3% among 220,000 | Potency, µM (series often up to 75.3 µM), without a hit: at the highest dose activity, negative = inhibition, usual class: inhibitors | AID 1030 | Purified ALDH1A1, NADH fluorescence, propionaldehyde substrate;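 also: potency is read from the fitted curve at half-maximal effect; plate controls were no enzyme wells and a reference inhibitor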
HPGD inh = inhibitors of human 15-hydroxyprostaglandin dehydrogenase (HPGD); P15428; purified HPGD, NADH fluorescence kinetic, PGE2 substrate; Potency, µM, without a hit: at the highest dose activity change, negative = inhibition, most hits filed as inhibitors; hit rate 4.3% among 150,000; also: potency is read from the fitted curve at half-maximal effect
Target sequence (P15428 whole entry, looked up): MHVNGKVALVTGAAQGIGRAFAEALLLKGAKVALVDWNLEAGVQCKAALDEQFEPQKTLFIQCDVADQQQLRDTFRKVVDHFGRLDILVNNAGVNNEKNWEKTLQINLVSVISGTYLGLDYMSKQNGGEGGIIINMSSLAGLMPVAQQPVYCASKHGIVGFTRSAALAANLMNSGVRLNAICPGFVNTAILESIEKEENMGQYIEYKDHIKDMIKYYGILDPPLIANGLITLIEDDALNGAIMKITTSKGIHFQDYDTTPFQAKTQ
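NADH formation kinetics: reaction with 30 uM PGE2 and 1 mM NAD+ (final), 20 nM enzyme, Tris-HCl pH 8 with Tween 20, after 15 min compound preincubation at room temperature. Fluorescence change, last versus first of five reads.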
IMPase inh = cell-permeable inhibitors of inositol monophosphatase (IMPase); P97697; CHO-M1 cells, IP1 accumulation, HTRF TR-FRET ratio; 120,000 tested, under 10 active; inhibition (IP1 accumulation), % at 46.1 µM; active = well fitted curve in the direction sought with a large enough effect in the signal ratio, not every such curve was filed as active; inconclusive = small, poorly fitted or top-dose-only effect, or a change in a side signal; inactive = no such curve, though single readings can be large or run the other way; the % refers to the signal ratio;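 also: cells stimulated with carbachol in lithium chloride buffer; plate controls were DMSO basal wells for no effect and reference inhibitor wells for full effect; higher means more IMPase inhibition seen as more IP1 and lower FRET ratio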
Target sequence (P97697 whole entry, looked up): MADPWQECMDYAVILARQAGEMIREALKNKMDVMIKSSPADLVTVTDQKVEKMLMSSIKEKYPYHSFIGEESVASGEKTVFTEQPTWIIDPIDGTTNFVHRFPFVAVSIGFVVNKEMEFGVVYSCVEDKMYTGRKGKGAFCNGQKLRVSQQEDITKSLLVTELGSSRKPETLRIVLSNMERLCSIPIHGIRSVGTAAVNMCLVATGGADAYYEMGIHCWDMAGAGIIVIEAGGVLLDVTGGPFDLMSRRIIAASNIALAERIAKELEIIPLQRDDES
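Cellular IMPase inhibition is scored as a rise in cytosolic IP1, detected by competitive TR-FRET between d2-labelled IP1 and a europium anti-IP1 antibody. M1-expressing CHO cells were stimulated with carbachol for 30 min at 37C, with lithium (50 mM LiCl) present in the buffer.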
The depositor's hits bear a star; ? = inconclusive; / = no result given; [ ] = dose if it differs, or a comment. Unless noted, calls follow the shape of the dose curve; as a rule, active = well fitted inhibition curve with a large enough effect (not every such curve was filed as active); inconclusive = small, poorly fitted or top-dose-only effect, or another doubt; inactive = no such curve, though single readings can be large or run the other way. Unless noted, % is scaled to controls: 0 for no effect and ±100 for the full control effect.

SMILES	ALDH1A1 block	HPGD inh	IMPase inh
Cc1ccc(-c2nnc(SCC(=O)N3CCOCC3)nc2-c2ccc(C)cc2)cc1	?	18µM*	9
Cc1ccc(-c2nnc3ccc(SCC(=O)NCc4ccco4)nn23)cc1	-13%	-11%	1
O=C(c1ccc(F)cc1)N1CCCCC(Sc2nnnn2-c2ccccc2)C1=O (stereo not given)	4.5µM*	-17%	5
CCOC(=O)N1CCN(C2CC(=O)N(c3ccc(F)cc3)C2=O)CC1 (stereo not given)	0%	0%	12
CCCCn1c(SCC(=O)NCc2ccco2)nc2ccccc2c1=O	-6%	-11%	0
O=C(C1CCN(S(=O)(=O)c2cccs2)CC1)N(c1ccccn1)C1CCCCC1	2%	/	/
COc1ccc(-c2cc(C(=O)OCC(=O)c3cccc(OC)c3)c3cccc(Cl)c3n2)cc1	/	/	0
Cc1ccc(/C=C2/Sc3ccccc3N(CC(=O)NCCCOC(C)C)C2=O)cc1	11%	-12%	/
CC(C)N(C(=O)CS(=O)(=O)c1ccc(Cl)c(Cl)c1)C(C)C	0%	/	/
COc1ccc(-n2c(SCc3ccc([N+](=O)[O-])cc3)nnc2-c2ccc(C)cc2)cc1	10%	-24%	/
CN1CCN(NC(=O)CC(C)(C)C)CC1	0%	/	/
Oc1c(Br)cc(Br)cc1/C=N/NC(=S)N[C@H]1CC2C=CC1C2 (stereo not given in full)	13µM*	/	/
Cc1ccc(CNC(=O)C2CCN(S(=O)(=O)c3cccs3)CC2)o1	14µM*	-25%	-7
CCCCCn1c(SCCc2ccccc2)nc2c1c(=O)[nH]c(=O)n2C	?	-12%	7
CN(C)S(=O)(=O)c1cccc(NC(=S)Nc2cccc3cnccc23)c1	7.9µM*	/	/
CC(Sc1nc2cc([N+](=O)[O-])ccc2n1-c1ccc(F)cc1)C(=O)NCc1ccc2c(c1)OCO2 (stereo not given)	1.4µM*	?	/
CC1CCN(C(=O)CSc2nnc(CN3CCOCC3)n2-c2ccccc2)CC1	1.3µM*	-12%	14
N#Cc1cc2c(nc1SCC(=O)Nc1sc3c(c1C#N)CCC3)CCCC2	?	-24%	1
O=c1cc(O)nc(-c2ccccc2)s1	0.79µM*	/	/
Cc1cc(-c2nc(C)c(C(=O)NN)s2)no1	10µM*	/	/
Cc1cc(C)cc(OCC(=O)NCC2CCCO2)c1 (stereo not given)	-4%	16µM*	-3
NS(=O)(=O)c1ccc(CCNCC(=O)NC2CC2)cc1	-5%	/	/
CC(C)C(C)NC(=O)COc1ccc(S(=O)(=O)N2CCOCC2)cc1Cl (stereo not given)	-11%	/	/
COc1ccc2nc(SCC(=O)N3CCCCCC3)c(C#N)cc2c1	13µM*	?	3
CCN1C(=O)c2ccc(C(=O)Nc3ncc(C)s3)cc2C1=O	2.2µM*	/	/
SMILES	ALDH1A1 block	HPGD inh	IMPase inh
COC(=O)/C(=C(/F)Sc1cc(C)c(O)c(C)c1)C(F)(F)F	-2%	-23%	-1
NC(=O)c1cc(Cc2ccccc2)sc1NC(=O)c1ccco1	18µM*	28µM*	-10
CC1(C)CC(=O)C2=C(C1)N(c1ccc(F)cc1)C(=O)CC2c1ccsc1 (stereo not given)	3%	-1%	2
CC(C(=O)NCC1CCCCC1)N1CCN(S(=O)(=O)c2ccccc2F)CC1 (stereo not given)	16µM*	/	/
COc1c(Cl)cc(C(=O)NN)cc1Cl	2.2µM*	/	/
Cc1nc(SC2CCOC2=O)c2c(C)c(C)sc2n1 (stereo not given)	22µM*	-6%	?
CCN(C(=O)C(C)Cl)c1ccccc1 (stereo not given)	4%	/	/
Cc1[nH][nH]c(=O)c1/C=N/N1CCOCC1	-2%	/	/
COc1cc(/C=C/C(=O)OCC(=O)NC(=O)NC23CC4CC(CC(C4)C2)C3)ccc1OCC#N	-6%	?	/
O=C(c1ccco1)N(Cc1cccs1)C1CCS(=O)(=O)C1 (stereo not given)	-5%	-6%	14
O=C(O)CSc1ccccn1	-3%	-15%	-5
Cc1ccc(C(=O)N/C(=C/c2cccs2)C(=O)NCCCn2ccnc2)cc1	-9%	-7%	/
CC1CCc2sc(C(=O)OCC(=O)NC(C)C)cc2C1 (stereo not given)	5%	/	/
O=C(Cn1[nH]c(=O)c2ccccc2c1=O)NC1CCCCCC1	-5%	-2%	8
C=CCn1c(SCC(=O)N2CCCC2)nc2cc(C(=O)NCC3CCCO3)ccc2c1=O (stereo not given)	?	?	-4
COC(=O)N1CCC2(CCN(C(=O)Nc3cccc(C#N)c3)CC2)CC1	0%	-5%	/
O=C(Nc1ccc2c(c1)C(=O)N(CC1CCCO1)C2=O)c1cccc(Br)c1 (stereo not given)	?	?	7
O=C(NC(=S)NCc1ccc2c(c1)OCO2)c1ccccc1	?	-20%	/
Cc1ccc(S(=O)(=O)N/N=C/c2ccc(OCC(=O)Nc3ccccc3Cl)cc2)cc1	-14%	14µM*	-1
COc1ccc(C)c(S(=O)(=O)Nc2ccc(OCC(=O)O)cc2)c1	12%	-12%	0
CCOC(=O)CCCCC(=O)c1[nH]c(=O)[nH]c1CSc1nnc2c3cc(Br)ccc3n(C)c2n1	0.63µM*	/	/
CCC1CCCCN1C(=O)COc1cc(=O)n(C)c2ccccc12 (stereo not given)	?	?	2
COc1ccc(/C=C2/C(=O)ON=C2c2ccccc2)cc1OC	22µM*	10µM*	-4
CN(C)S(=O)(=O)c1ccc(Nc2ccc(-c3ccc4c(c3)OCCO4)nn2)cc1	?	-15%	2
CCCCCCCC1=Cc2ccc(F)cc2C(C(C(C)=O)C(=O)OC)N1C(=O)OC (stereo not given)	14%	-5%	/
SMILES	ALDH1A1 block	HPGD inh	IMPase inh
CC1CCN(CCCCOc2ccccc2[N+](=O)[O-])CC1	-4%	-5%	12
C=CCNC(=O)c1sc(-c2ccccc2)nc1C	5%	/	/
CC(C)=CCCC1(C)C=Cc2c(c(C)cc3c2[nH]c2ccccc23)O1 (stereo not given)	10%	-8%	/
CC(C)N(C(=O)CSc1nn2c(=O)c(C(C)(C)C)nnc2s1)c1ccccc1	22µM*	-20%	-8
CCOc1cccc2cc(C(=O)NCCC3=CCCCC3)c(=O)oc12	25µM*	/	/
COc1ccc(C(CC(=O)N2CCCCC2)C(C)C)cc1 (stereo not given)	-3%	/	/
Cc1ccc(S(=O)(=O)N2CCOCC2)cc1NC(=O)c1cc2c(s1)CCC2	?	-5%	1
O=C1c2c(O)ccc([N+](=O)[O-])c2C(=O)c2c([N+](=O)[O-])ccc(O)c21	3%	?	/
COCC(=O)N(Cc1cc2ccc(C)cc2[nH]c1=O)c1ccc(OC)cc1	-11%	-8%	-1
CCOC(=O)C1CCCN(C2CC(=O)N(c3ccc(NC(C)=O)cc3)C2=O)C1 (stereo not given)	32µM*	/	/
CCCCN(CC)CCNC(=O)CN1C(=O)COc2ccc(S(=O)(=O)N3CCCC3)cc21	5%	-8%	/
CCOC(=O)/C=C/C(=O)Nc1ccc(Oc2ccccc2)cc1	25µM*	/	/
COc1ccc(-c2c(C#N)c(SCC(N)=O)nc3c2CCCC3)cc1	?	0%	1
O=C1CC(c2cccc(Cl)c2)CC(O)=C1C=NC1CCCC1 (stereo not given)	-1%	-9%	/
Fc1ccc(-c2cc(C(F)(F)F)nc(NCc3cccs3)n2)cc1	?	-29%	/
NNC(=O)c1sc2cc(C(F)(F)F)cnc2c1-c1ccccn1	7.1µM*	/	/
